Experimental data reported in PubChem BioAssay.

test: stimulators of nuclear beta-catenin in C2C12, primary screen, imaging, WNT3A-conditioned medium, mouse C2C12, NPC library (AID 1117326); settings: at 10 µM, hits give high values; in the data active = nuclear beta-catenin stimulation mostly above about 4.2% (no sharp cut-off); inactive = mostly below about 10%; also: reference of the scale not given here

Nuclear beta-catenin stimulation, inactive:
C[C@]12CCC(=O)C=C1CC[C@@H]1[C@@H]2[C@@H](O)C[C@@]2(C)[C@H]1CC[C@]2(O)C(=O)COP(=O)(O)O -0.6%
CCCc1ncc(C[n+]2ccccc2C)c(N)n1 -1.3%
COc1cc(NS(=O)(=O)c2ccc(N)cc2)nc(OC)n1 0.5%
Cc1cc(NC(=O)C2=C(O)c3ccccc3S(=O)(=O)N2C)no1 4%
O=C(O)[C@@H](O)[C@H](O)[C@H](O)[C@@H](O)C(=O)O -1.3%
CN1CCOC(c2ccccc2)c2ccccc2C1 (stereo not drawn) -0.7%
Cc1cccc(N(C)C(=S)Oc2ccc3ccccc3c2)c1 -0.1%
O=C1c2ccccc2C(=O)C1c1ccccc1 0.3%
Cc1onc(-c2ccccc2Cl)c1C(=O)N[C@@H]1C(=O)N2[C@@H]1SC(C)(C)[C@@H]2C(=O)O 0.5%
CO[C@]12C[C@@H](COC(=O)c3cncc(Br)c3)CN(C)[C@@H]1Cc1cn(C)c3cccc2c13 0.8%
Cc1ccccc1OCC(O)CO (stereo not drawn) 0.8%
Cc1ccc(C(C)C)cc2c(C)ccc1-2 -1.2%
O=C1C(=O)c2ccccc2C(O)=C1C1CCC(c2ccc(Cl)cc2)CC1 (stereo not drawn) 2.2%
Cc1ccc2c(Cl)cc(Cl)c(O)c2n1 0.6%
NC(N)=NS(=O)(=O)c1ccc(N)cc1 0.5%
CCOc1ccc(NC(C)=O)cc1 -0.6%
Cn1c(=O)c2c(ncn2CC(O)CO)n(C)c1=O (stereo not drawn) -0.1%
Cc1cc(=O)n(-c2ccccc2)n1C 1.1%
O=C(O)c1ccccc1Nc1cccc(C(F)(F)F)c1 1.3%
CC1=NN(c2ccccc2)C(=O)C1 0.5%
Cc1c(C(=O)O)c(O)cc2c1C(=O)c1c(O)c([C@@H]3O[C@H](CO)[C@@H](O)[C@H](O)[C@H]3O)c(O)c(O)c1C2=O 0%
CC(C)(Sc1cc(C(C)(C)C)c(O)c(C(C)(C)C)c1)Sc1cc(C(C)(C)C)c(O)c(C(C)(C)C)c1 4.3%
CN1C(C(=O)Nc2ccccn2)=C(O)c2sccc2S1(=O)=O 0.8%
CCCCC(=O)O[C@]1(C(=O)CO)[C@@H](C)C[C@H]2[C@@H]3CCC4=CC(=O)C=C[C@]4(C)[C@@]3(F)[C@@H](O)C[C@@]21C 2.9%
COc1ccccc1OCC(O)CO (stereo not drawn) 1.9%
CCCCOc1cc(C(=O)NCCN(CC)CC)c2ccccc2n1 5.7%
CC1(C)O[C@H]2CC(=O)OC[C@]23[C@H]2CC[C@@]4(C)[C@H](c5ccoc5)OC(=O)[C@H]5O[C@]54[C@]2(C)C(=O)C[C@@H]13 -0.3%
CC1=CC(=O)c2ccccc2C1=O 25%
COc1ccc2c(c1)c(CC(=O)OCC(=O)O)c(C)n2C(=O)c1ccc(Cl)cc1 1.8%
CC/C(=C(/CC)c1ccc(O)cc1)c1ccc(O)cc1 21.1%
COc1cc(C(=O)NCc2ccc(OCCN(C)C)cc2)cc(OC)c1OC 9.2%
O=C1c2ccccc2C(=O)c2c1ccc(O)c2O 1.2%
CCN(CC)CCOC(=O)C(c1ccccc1)c1ccccc1 0.8%
CC1=C(C(=O)O)N2C(=O)[C@@H](NC(=O)[C@H](N)C3=CCC=CC3)[C@H]2SC1 -1.1%
NC(=O)NC1NC(=O)NC1=O (stereo not drawn) -0.1%
CC(C)NC[C@@H](O)COc1cccc2ccccc12 -0.4%
N=C(N)N -1.9%
CCOC(=O)[C@H](CCc1ccccc1)N[C@@H](C)C(=O)N1CCC[C@H]1C(=O)O 4.4%
